High-throughput results deposited in PubChem by National Center for Advancing Translational Sciences (NCATS).
ATXN2 expr inh: reduces ATXN2 reporter expression in HEK-293 cells | Potency, µM (series often up to 57 µM), for the others: top-dose activity change, negative = inhibition, usual class: inhibitors | HEK-293 ATXN2-luciferase reporter, luminescence, 24 h | AID 1745845 | 360,000 compounds, 0.72% hits; note: % is set by controls: 0 for no effect and ±100 for the full control effect; nearly all actives have a fitted effect of over 55% in size
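qHTS (up to 57 uM final) was run with 24 h compound exposure of reporter cells at 37 °C. Each well was multiplexed: SteadyGlo luminescence measured ATXN2-luciferase expression after a fluorogenic Gly-Phe-AFC viability readout (25 uM final).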
TGFb inhibitor: inhibitors of TGF-b signaling; HepG2 CAGA-GFP TGF-b/SMAD3 reporter, GFP fluorescence, 18 h; TGF-beta stimulated, 500 pg/mL final; Potency, µM (series often up to 46.1 µM), for the others: top-dose activity, negative = inhibition, hits mostly inhibitors; 410,000 compounds, 1.2% hits; AID 588855; note: % is set by controls: 0 for no effect and ±100 for the full control effect; nearly all actives have a fitted effect of over 65% in size
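Per well, imaged GFP fluorescence of HEPG2 CAGA-GFP cells gives the signal; cells get compound, then TGF-beta (500 pg/mL final), 18 h at 37 degrees C; %Activity versus -TGF-beta and +DMSO controls.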
A549 tox: counter-screen for Nrf2 inhibitors: cytotoxicity in A549 cells | A549 ARE-Fluc cells, CellTiter-Fluor viability, 18-24 h | Potency, µM (titrated, usually from 46 µM), for the others: top-dose activity change, negative = cytotoxicity, usual class: inhibitors | 390,000 compounds, 0.16% hits | AID 504648; note: % is set by controls: 0 for no effect and ±100 for the full control effect
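Cytotoxicity counterscreen: CellTiter-Fluor fluorescence was measured in A549 ARE_Fluc cells after 18-24 h of compound exposure in a concentration series. The subsequent BugLite luminescent read reports ARE-luciferase activity.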
Nrf2 block: blocks Nrf2 signaling. A549 ARE-Fluc reporter, luciferase luminescence, 18-24 h. Potency, µM (doses to about 46 µM), without a hit: at the top dose activity change, negative = inhibition, most hits filed as inhibitors. 360,000 compounds, 2.1% hits; note: % is set by controls: 0 for no effect and ±100 for the full control effect; nearly all actives have a fitted effect of over 60% in size
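A549 ARE_Fluc cells (5000/well, 5% FBS OPTI-MEM) pre-incubated 2 h, then treated with compounds 18-24 h at 37C/5% CO2 in concentration-response. CellTiter-Fluor viability read first; BugLite luciferase luminescence after 15 min at room temperature gives Nrf2 activity.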
ATXN viability: viability counter-screen for ATXN expression inhibitors. 400,000 compounds, 0.49% hits. S2 cells (HEK-293 line with an ATXN2-luciferase reporter) viability, CellTiter-Fluor protease fluorescence, 24 h. Potency, µM (top dose mostly 56.7 µM), actives largely listed as cytotoxic; note: nearly all actives have a fitted effect of over 40% in size
HepG2 tox: counter-screen for TGF-b inhibitors: cytotoxicity in HepG2 cells | HepG2 CAGA-GFP viability, ATP luminescence, 18 h | Potency, µM (top dose mostly 46.1 µM), inactives show top-dose activity change, negative = cytotoxicity, actives largely listed as cytotoxic | 410,000 compounds, 0.76% hits
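CellTiter-Glo luminescence gave cytotoxicity after 18 hours at 37 degrees C. The cells were HepG2 CAGA-GFP in 1% FBS DMEM, stimulated with 500 pg/mL TGF-beta after compound addition. %Activity was normalised to no-cell wells (complete cell-killing) and DMSO (no toxicity), and curves were fitted and classified.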
An asterisk follows results filed as active; i = inactive; ? = inconclusive; · = no result shown; ! = not active in a repeat; [ ] = remark or other dose. Compounds with a hit are over-represented: about 3.8% of the library has one in this group of screens. Calls come from the whole dose curve; as a rule, active = well fitted curve in the direction sought with a large enough effect; inconclusive = small, poorly fitted or top-dose-only effect, or another doubt; inactive = no such curve, though single readings can be large; an effect the other way counts as inactive or inconclusive. Potency is the fitted concentration of half-maximal effect.

SMILES | ATXN2 expr inh | TGFb inhibitor | A549 tox | Nrf2 block | ATXN viability | HepG2 tox
Cn1nc(C(=O)NC2CCCN(Cc3ccccc3F)C2)c2ccccc2c1=O (centres undefined) | -8.9% | 0.0% | -17.9% | -15.5% | i | 0.0%
C[C@]12c3[nH]c4ccccc4c3CCN1C(=O)C(CC(=O)NCC13CC4CC(CC(C4)C1)C3)C[C@@H]2C(=O)N1CCCCC1 (some centres undefined) | ? | ? | -12.9% | 16.4µM* | ? | -45.4%
C/C(CC(=O)Nc1cccc(Cl)c1Cl)=N\NC(=O)c1ccccc1C | 12.8% | ? | 1.5% | 7.6% | i | -21.5%
C/C(=N/NC(=O)c1ccc(C)s1)c1cccc(NC(=O)COc2ccc(Cl)cc2Cl)c1 | 0.2% | 10.7% | 5.2% | · | i | 8.6%
COc1ccccc1-c1cc(NC=O)c2ncc(-c3cccc(C(C)=O)c3)n2c1 | ? | -26.1% | · | · | ? | -41.1%
CC(=O)Nc1ccc(NC2=CC(=O)c3ccccc3C2=O)cc1 | 17.1% | ? | -4.8% | -3.8% | i | -26.8%
CCc1ccc(/C=C2\SC(=S)N(CCCC(=O)NCCCN3CCOCC3)C2=O)cc1 | · | -16.2% | · | · | 10µM* | -40.6%
COc1ccc(C(=O)Nc2ccccc2C(=O)OCc2cc(=O)n3c4c(sc3n2)CCCC4)cc1 | · | -12.9% | -1.5% | · | · | -25.7%
CC(C)C(=O)Oc1ccc(CO)cc1[C@H](CCN(C(C)C)C(C)C)c1ccccc1 | -17.0% | · | · | · | · | ·
COc1ccc(S(=O)(=O)Nc2cccc(S(=O)(=O)N3CCCCCC3)c2)cc1 | 2.8% | -17.2% | 3.5% | ? | i | 11.7%
COc1ccc(NC(=O)C23CC4CC(C2)CC(c2ccc(C)cc2)(C4)C3)cc1 | -22.1% | -15.6% | -18.0% | 16.4µM* | i | -32.3%
O=C(NCC(=O)N1CCN(Cc2ccccc2)CC1)c1ccc(Br)cc1 | ? | -17.3% | -12.0% | ? | i | -23.8%
CC(=O)O[C@]1(C(C)=O)CC[C@H]2[C@@H]3C=C(C)C4=CC(=O)CC[C@@H]4[C@H]3CC[C@@]21C | -9.6% | 12.0% | 1.4% | ? | i | -22.6%
COC(=O)CN(C#N)c1nc(NC(C)C)nc(NC(C)C)n1 | · | 18.4% | -1.4% | -6.3% | i | 15.1%
CN(c1ccccc1)c1ccc(/C=C/[N+](=O)[O-])cc1 | -1.6% | ? | ? | -4.4% | · | 7.94µM*
CCCCNCC1C(Oc2ccc(Cl)cc2)C(=O)N1c1ccccc1C (centres undefined) | -21.6% | 14.1µM* | -16.7% | -1.6% | i | 15.8µM*
Cc1sc2ncn(CC(=O)NCC(=O)N3CCN(c4ccc(F)cc4)CC3)c(=O)c2c1C | -26.6% | -2.3% | -1.5% | 8.2µM* | i | 0.2%
O=c1cc(-c2ccncc2)oc2c1ccc1ccccc12 | ? | ? | -14.3% | 18.4µM* | ? | -5.5%
CC1(C)Cc2c(sc3[nH]c(=S)n(Cc4ccccc4)c(=O)c23)CO1 | ? | -4.7% | ? | 16.4µM* | i | -35.0%
COc1ccc(C(C(=O)NC2CCCCC2)N(C(=O)CCl)c2cccc(Cl)c2)cc1 (centres undefined) | 6.31µM* | ? | ? | ? | 7.08µM* | 11.2µM*
CCOC(=O)c1noc2ncn(CC(=O)Nc3ccc(OC)c(Cl)c3)c(=O)c12 | -2.1% | 0.2% | 5.3% | · | i | -6.7%
Cc1cccc(C2=NN(c3ccccc3)[C@@H](C(=O)N3CCOC3=O)[C@@H]2c2ccc(F)cc2)c1 | -3.9% | 17.8µM* | 3.2% | 3.9% | · | -15.8%
CCn1nc(C)c2c(-c3ccccc3)cc(=O)n(C(C)C(=O)NCc3ccccc3OC)c21 (centres undefined) | ? | 20µM* | -3.9% | ? | ? | -32.1%
C=CCn1c(SCc2csc(C)n2)nc2sc3c(c2c1=O)CCCCC3 | -13.5% | -17.9% | · | ? | i | -11.5%
COc1ccc(C2NCCc3c2[nH]c2ccccc32)cc1COc1ccc(F)cc1 (centres undefined) | 28.2µM* | ? | -89.9% | ? | 31.6µM* | 11.2µM*
SMILES | ATXN2 expr inh | TGFb inhibitor | A549 tox | Nrf2 block | ATXN viability | HepG2 tox
CCCCCC1(C(=O)OCC)CC(CSC(=N)N)OC1=O (centres undefined) | 0.4% | 12.6µM* | -8.8% | 1.9% | i | -73.3%
Cc1cc(C(=O)OCC(=O)Nc2ccccc2C#N)c(C)o1 | 8.7% | -5.4% | -0.4% | ? | i | 11.8%
COc1ccc(NC(=O)c2cccc(S(=O)(=O)N3CCCCCC3)c2)cc1 | -25.0% | ? | -1.1% | ? | i | -7.4%
O=C(Nc1ccc(OC(F)(F)F)cc1)N1CCN(c2ccnc3cc(Cl)ccc23)CC1 | ? | ? | ? | 4.61µM* | ? | -21.5%
O=C(Cn1cc(S(=O)(=O)Cc2cccc(F)c2)c2ccccc21)N1CCOCC1 | -1.9% | 7.1% | 7.6% | 6.9% | i | -20.5%
O=C1NC(=O)C(=Cc2ccc3nccnc3c2)S1 | 5.5%[25.6 µM] | · | · | · | · | ·
Cc1cc([N+](=O)[O-])ccc1NC(=O)/C=C/c1cccs1 | 51.8% | -20.3% | -2.0% | ? | ? | -1.0%
COC(=O)C1=C(C(=O)OC)[C@@H]2N(C)c3ccccc3[C@@]23C[C@@H](C(=O)OC)N(C(=O)c2cc(C)oc2C)C3=N1 | -15.7% | 9.1% | -29.3% | 18.4µM* | i | -7.1%
c1ccc(-c2cn(-c3ccccc3)c3[n+]2CCCS3)cc1 | -4.6% | -3.2% | -9.6% | 9.2µM* | i | 5.9%
Cn1cc(C=O)c2cc(F)ccc21 | · | 4.4% | -0.5% | 12.2% | i | -9.0%
CC(C)(C)C(=O)Cn1ncc(N2CCCC2)c(Br)c1=O | 32.4% | 5.6% | -1.3% | · | i | 1.9%
CCS(=O)(=O)N1CCCC(C(=O)NCCOC)C1 (centres undefined) | 13.1% | 1.9% | -0.3% | · | i | 3.4%
O=C(COc1ccc2ccc(=O)oc2c1)Nc1ccc(CN2CCOCC2)cc1 | 7.9% | 5.5% | -1.3% | 1.2% | i | 1.0%
Cc1nc(COC(=O)c2ccc(S(=O)(=O)N3CCCC3)cc2)cs1 | -3.5% | 20.6% | 2.7% | 6.2% | ? | 8.5%
Cc1ccc(Nc2nnc(SCC(=O)Nc3cccnc3Cl)s2)cc1C | 12.3% | ? | -21.1% | ? | i | -24.0%
Cc1ccc(-n2ncc3c(NCCCN(C)C)ncnc32)cc1Cl | ? | ? | 16.4% | · | · | 12.6µM*
COc1ccc(C(C)=O)cc1CSc1nc(NCc2ccccc2)c2ccccc2n1 | · | ? | 23.1µM* | · | · | -4.6%
COc1ccc(/C=C/CN2CCC(C(=O)NC(c3ccc(F)cc3)c3ccc4ccccc4n3)CC2)cc1 (centres undefined) | ? | ? | · | · | 35.5µM* | -86.8%
